{"source": "the supplement of paper PMC9135407", "tested_on": "primary human hepatic stellate cells (donor 1)", "experiment": "scaled lipid accumulation score (0 = DMSO-like, 1 = nortriptyline-like); higher = stronger HSC inactivation (lipid re-accumulation), active = hit call of the paper", "details": "48 h", "key": {"[1]": {"details": "library stock concentration: 3.33 mM"}, "[2]": {"details": "library stock concentration: 10 mM"}, "[3]": {"details": "library stock concentration: 80 uM"}, "[4]": {"details": "library stock concentration: 400 uM"}, "[5]": {"details": "library stock concentration: 2 mM"}, "[6]": {"details": "library stock concentration: 1 mM"}, "[7]": {"details": "library stock concentration: 6.8 mM"}}, "note": "Several values for one entry are separate records, joined by “and”; a condition that tells them apart may be missing. Identical values can stand only once. Counter-ions that a name gives are not always drawn. About 620 (11%) of roughly 5,800 compounds showed activity. The sample as a whole holds a higher share of actives than the screen did. Values without a mark were called inactive.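 The calls were made as follows: active = score above a cut-off or among the top three wells of a plate; in these data no inactive exceeds 0.85.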"}
{"compound": "CCN(CCO)CCCOc1ccc2c(Nc3cc(CC(=O)Nc4cccc(F)c4)[nH]n3)ncnc2c1", "note": "[Barasertib (AZD1152-HQPA)]", "values": [{"measurement": "scaled lipid accumulation score", "setting": "[1]", "result": "≤ 0"}, {"measurement": "scaled lipid accumulation score", "setting": "[2]", "result": "≤ 0"}]}
{"compound": "COc1ccc(Cl)cc1NC(=O)Nc1cc(C)nc2ccccc12", "note": "[listing 1 of 2 here]", "values": [{"measurement": "scaled lipid accumulation score", "setting": "[2]", "result": "1.1 (active)"}]}
{"compound": "COc1ccc(Cl)cc1NC(=O)Nc1cc(C)nc2ccccc12", "note": "[IGF-1R Inhibitor II]", "values": [{"measurement": "scaled lipid accumulation score", "setting": "[1]", "result": 0.188}]}
{"compound": "COc1ccc(Cl)cc1NC(=O)Nc1cc(C)nc2ccccc12", "note": "[listing 2 of 2 here]", "values": [{"measurement": "scaled lipid accumulation score", "setting": "[1]", "result": 0.097}, {"measurement": "scaled lipid accumulation score", "setting": "[2]", "result": 0.391}]}
{"compound": "CCn1cc(NC(=S)Nc2cc(Cl)ccc2OC)c(C(N)=O)n1", "values": [{"measurement": "scaled lipid accumulation score", "setting": "[1]", "result": "≤ -0.009"}, {"measurement": "scaled lipid accumulation score", "setting": "[2]", "result": 0.111}]}
{"compound": "O=C(CCSCc1ccco1)NNC(=O)N1Cc2ccccc2Oc2ccc(Cl)cc21", "values": [{"measurement": "scaled lipid accumulation score", "setting": "[2]", "result": "≤ 0"}]}
{"compound": "CC1CCN=C(N)S1", "note": "(centres undefined) [AMT hydrochloride]", "values": [{"measurement": "scaled lipid accumulation score", "setting": "[2]", "result": 0.018}]}
{"compound": "CC1CCN=C(N)S1", "note": "(centres undefined)", "values": [{"measurement": "scaled lipid accumulation score", "setting": "[2]", "result": "≤ 0"}]}
{"compound": "O=C(c1ccc(Nc2nccc(-c3cc4ccccc4s3)n2)cc1)N1CCC(N2CCCC2)CC1", "note": "[IKK-16 (IKK Inhibitor VII)] [listing 1 of 2 here]", "values": [{"measurement": "scaled lipid accumulation score", "setting": "[2]", "result": 0.246}]}
{"compound": "O=C(c1ccc(C(=O)N2CCC(N3CCCC3)CC2)c(Nc2ccccc2)c1)N1CCC(N2CCCC2)CC1", "values": [{"measurement": "scaled lipid accumulation score", "setting": "[3]", "result": "≤ 0"}, {"measurement": "scaled lipid accumulation score", "setting": "[4]", "result": "≤ 0"}, {"measurement": "scaled lipid accumulation score", "setting": "[5]", "result": "≤ 0"}, {"measurement": "scaled lipid accumulation score", "setting": "[1]", "result": "≤ 0"}, {"measurement": "scaled lipid accumulation score", "setting": "[2]", "result": "0.002 and ≤ 0"}]}
{"compound": "O=C(c1ccc(Nc2nccc(-c3cc4ccccc4s3)n2)cc1)N1CCC(N2CCCC2)CC1", "note": "[IKK-16 (IKK Inhibitor VII)] [listing 2 of 2 here]", "values": [{"measurement": "scaled lipid accumulation score", "setting": "[1]", "result": "1.04 (active)"}]}
{"compound": "O=C(c1cncc(Br)c1)N1CCC(N2CCCC2)CC1", "values": [{"measurement": "scaled lipid accumulation score", "setting": "[3]", "result": "≤ 0"}, {"measurement": "scaled lipid accumulation score", "setting": "[4]", "result": "≤ 0"}, {"measurement": "scaled lipid accumulation score", "setting": "[5]", "result": "≤ 0"}, {"measurement": "scaled lipid accumulation score", "setting": "[1]", "result": "≤ -0.009"}, {"measurement": "scaled lipid accumulation score", "setting": "[2]", "result": "≤ 0"}]}
{"compound": "O=C(c1ccc(Nc2nccc(-c3cc4ccccc4s3)n2)cc1)N1CCC(N2CCCC2)CC1", "values": [{"measurement": "scaled lipid accumulation score", "setting": "[2]", "result": 0.18}]}
{"compound": "O=C(c1ccc(Nc2nccc(-c3cc4ccccc4s3)n2)cc1)N1CCC(N2CCCC2)CC1", "note": "[IKK Inhibitor VII]", "values": [{"measurement": "scaled lipid accumulation score", "setting": "[1]", "result": "1.06 (active)"}]}
{"compound": "O=C(Cc1cccs1)N[C@@H]1C(=O)N2C(C(=O)[O-])=C(C[n+]3ccccc3)CS[C@H]12", "note": "[Cephaloridine]", "values": [{"measurement": "scaled lipid accumulation score", "setting": "[2]", "result": "≤ 0"}]}
{"compound": "COc1ccc2cc([C@H](C)CO)ccc2c1", "note": "[Naproxol]", "values": [{"measurement": "scaled lipid accumulation score", "setting": "library stock concentration: 9.2 mM", "result": "≤ 0"}, {"measurement": "scaled lipid accumulation score", "setting": "[2]", "result": 0.031}]}
{"compound": "O=c1cc(CN2CCOCC2)occ1OCCCCCSc1ccnc2cc(C(F)(F)F)ccc12", "values": [{"measurement": "scaled lipid accumulation score", "setting": "[1]", "result": "≤ -0.009"}, {"measurement": "scaled lipid accumulation score", "setting": "[2]", "result": 0.475}]}
{"compound": "CCCCC[C@H](O)/C=C/[C@H]1[C@H](O)CC(=O)[C@@H]1C/C=C/CCCC(=O)O", "note": "[5-trans Prostaglandin E2]", "values": [{"measurement": "scaled lipid accumulation score", "setting": "[6]", "result": "≤ 0"}]}
{"compound": "COC(=O)Nc1nc2cc(C(=O)c3cccs3)ccc2[nH]1", "note": "[Nocodazole] [listing 1 of 2 here]", "values": [{"measurement": "scaled lipid accumulation score", "setting": "[1]", "result": 0.021}, {"measurement": "scaled lipid accumulation score", "setting": "library stock concentration: 6.6 mM", "result": 0.262}]}
{"compound": "COC(=O)Nc1nc2cc(C(=O)c3cccs3)ccc2[nH]1", "note": "[Nocodazole] [listing 2 of 2 here]", "values": [{"measurement": "scaled lipid accumulation score", "result": "0.883 (active)"}]}
{"compound": "COC(=O)Nc1nc2cc(C(=O)c3ccccc3)ccc2[nH]1", "note": "[Mebendazol]", "values": [{"measurement": "scaled lipid accumulation score", "setting": "[7]", "result": 0.097}]}
{"compound": "COC(=O)Nc1nc2cc(C(=O)c3ccccc3)ccc2[nH]1", "note": "[Mebendazole]", "values": [{"measurement": "scaled lipid accumulation score", "result": "≤ 0"}, {"measurement": "scaled lipid accumulation score", "setting": "[7]", "result": 0.082}, {"measurement": "scaled lipid accumulation score", "setting": "[2]", "result": "0.402 and 0.071"}]}
{"compound": "CCCNS(=O)(=O)Nc1ncnc(OCCOc2ncc(Br)cn2)c1-c1ccc(Br)cc1", "note": "[Macitentan]", "values": [{"measurement": "scaled lipid accumulation score", "setting": "[1]", "result": "≤ -0.009"}, {"measurement": "scaled lipid accumulation score", "setting": "[2]", "result": "≤ 0"}]}
{"compound": "CCCCCCCCCCCCC/C=C/[C@@H](O)[C@@H](N)CO", "note": "[Sphingosine]", "values": [{"measurement": "scaled lipid accumulation score", "setting": "[6]", "result": "≤ -0.021"}]}
{"compound": "CCCCCCCCCCCCC/C=C/[C@@H](O)[C@H](CO)N(C)C", "note": "[N,N-Dimethylsphingosine] [listing 1 of 2 here]", "values": [{"measurement": "scaled lipid accumulation score", "setting": "[6]", "result": 0.185}]}
{"compound": "CCCCCCCCCCCCC/C=C/[C@@H](O)[C@H](CO)N(C)C", "note": "[N,N-Dimethylsphingosine] [listing 2 of 2 here]", "values": [{"measurement": "scaled lipid accumulation score", "setting": "[6]", "result": "0.965 (active)"}]}
{"compound": "Nc1nc(NCC2CCC(CNS(=O)(=O)c3cccc4ccccc34)CC2)nc2ccccc12", "note": "(centres undefined)", "values": [{"measurement": "scaled lipid accumulation score", "setting": "[2]", "result": 0.415}]}
{"compound": "O=C(/C=C/c1ccc(/C=C/C(=O)Nc2ccc(C3=NCCN3)cc2)cc1)Nc1ccc(C2=NCCN2)cc1", "note": "[GW 4869 (hydrochloride hydrate)]", "values": [{"measurement": "scaled lipid accumulation score", "setting": "[6]", "result": 0.115}]}
{"compound": "CCCCC[C@H](O)/C=C/[C@H]1[C@H](O)CC(=O)[C@@H]1C/C=C/CCCC(=O)Oc1ccc(NC(C)=O)cc1", "note": "[Prostaglandin E2 p-acetamidophenyl ester]", "values": [{"measurement": "scaled lipid accumulation score", "setting": "[6]", "result": "≤ 0"}]}
{"compound": "C[C@@H](O)CCC[C@H](O)/C=C/C1=C(C/C=C\\CCCC(=O)O)C(=O)CC1", "note": "[19(R)-hydroxy Prostaglandin B2]", "values": [{"measurement": "scaled lipid accumulation score", "setting": "[6]", "result": "≤ 0"}]}
{"compound": "Fc1ccc([C@@H]2CCNC[C@H]2COc2ccc3c(c2)OCO3)cc1.O=C(O)/C=C\\C(=O)O", "note": "[Paroxetine]", "values": [{"measurement": "scaled lipid accumulation score", "setting": "[2]", "result": "1.02 (active)"}]}
{"compound": "Fc1ccc([C@@H]2CCNC[C@H]2COc2ccc3c(c2)OCO3)cc1.O=C(O)/C=C\\C(=O)O", "note": "[Paroxetine maleate]", "values": [{"measurement": "scaled lipid accumulation score", "setting": "[2]", "result": "1.14 (active)"}]}
{"compound": "CN1CCC(c2c(O)cc(O)c3c(=O)cc(-c4ccccc4Cl)oc23)C1CO", "note": "(centres undefined) [Riviciclib]", "values": [{"measurement": "scaled lipid accumulation score", "setting": "[3]", "result": 0.019}, {"measurement": "scaled lipid accumulation score", "setting": "[4]", "result": 0.272}, {"measurement": "scaled lipid accumulation score", "setting": "[5]", "result": "≤ -0.001"}, {"measurement": "scaled lipid accumulation score", "setting": "[2]", "result": 0.002}]}
{"compound": "COC(=O)/C=C/c1cc(O)ccc1O", "note": "[Methyl 2,5-dihydroxycinnamate]", "values": [{"measurement": "scaled lipid accumulation score", "setting": "[2]", "result": 0.182}]}
{"compound": "CC#CCOC(=O)c1c(C)nc2sc3c(c2c1N)CCC(O)C3", "note": "(centres undefined) [listing 1 of 2 here]", "values": [{"measurement": "scaled lipid accumulation score", "setting": "[2]", "result": "1.72 (active)"}]}
{"compound": "CC#CCOC(=O)c1c(C)nc2sc3c(c2c1N)CCC(O)C3", "note": "(centres undefined) [listing 2 of 2 here]", "values": [{"measurement": "scaled lipid accumulation score", "setting": "[2]", "result": "0.882 (active)"}]}
{"compound": "Cc1cccc(C2CN(C)CCc3c2cc(O)c(O)c3Cl)c1", "note": "(centres undefined)", "values": [{"measurement": "scaled lipid accumulation score", "setting": "[2]", "result": 0.086}]}
{"compound": "CCN(CC)CC#CCOC(=O)C(O)(c1ccccc1)C1CCCCC1", "note": "(centres undefined) [Oxybutynin chloride]", "values": [{"measurement": "scaled lipid accumulation score", "result": 0.397}, {"measurement": "scaled lipid accumulation score", "setting": "[1]", "result": 0.234}, {"measurement": "scaled lipid accumulation score", "setting": "library stock concentration: 5.1 mM", "result": 0.317}, {"measurement": "scaled lipid accumulation score", "setting": "[2]", "result": 0.48}]}
{"compound": "CCN(CC)CC#CCOC(=O)C(O)(c1ccccc1)C1CCCCC1.Cl", "note": "(centres undefined) [Oxybutynin Chloride]", "values": [{"measurement": "scaled lipid accumulation score", "setting": "[2]", "result": "0.862 (active)"}]}
{"compound": "CC[N+](C)(CC)CCOC(=O)C(O)(c1ccccc1)C1CCCCC1", "note": "(centres undefined)", "values": [{"measurement": "scaled lipid accumulation score", "setting": "[2]", "result": "≤ 0"}]}
{"compound": "CCCCC/C=C\\C\\C=C/C=C/C=C/[C@@H](SC[C@H](N)C(=O)NCC(=O)O)[C@@H](O)CCCC(=O)O", "note": "[Leukotriene D4]", "values": [{"measurement": "scaled lipid accumulation score", "setting": "library stock concentration: 100 uM", "result": "≤ -0.014"}]}
